Assay outcomes as filed in PubChem.
TbPYK inhibitor: T. brucei pyruvate kinase inhibition | TbPYK enzyme, Kinase-Glo Plus ATP luminescence, 45 min | 0.12% of 410,000 active | Potency, µM (series often up to 76.8 µM), actives largely listed as inhibitors; also: nearly all actives have a fitted effect of over 50% in size
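Activity of T. brucei pyruvate kinase was followed by Kinase-Glo Plus luminescence after the enzyme reacted 45 min at room temperature with 130 uM ADP (final) and substrate. Test compounds were added before ADP at multiple concentrations.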
LmPK inh: LmPK (Leishmania mexicana) enzyme inhibition; Q27686; Potency, µM (series often up to 57.5 µM), usual class: inhibitors; AID 1721; 0.37% of 290,000 active; purified LmPK, Kinase-Glo ATP luminescence, 1 h
Target sequence (Q27686 whole entry, looked up): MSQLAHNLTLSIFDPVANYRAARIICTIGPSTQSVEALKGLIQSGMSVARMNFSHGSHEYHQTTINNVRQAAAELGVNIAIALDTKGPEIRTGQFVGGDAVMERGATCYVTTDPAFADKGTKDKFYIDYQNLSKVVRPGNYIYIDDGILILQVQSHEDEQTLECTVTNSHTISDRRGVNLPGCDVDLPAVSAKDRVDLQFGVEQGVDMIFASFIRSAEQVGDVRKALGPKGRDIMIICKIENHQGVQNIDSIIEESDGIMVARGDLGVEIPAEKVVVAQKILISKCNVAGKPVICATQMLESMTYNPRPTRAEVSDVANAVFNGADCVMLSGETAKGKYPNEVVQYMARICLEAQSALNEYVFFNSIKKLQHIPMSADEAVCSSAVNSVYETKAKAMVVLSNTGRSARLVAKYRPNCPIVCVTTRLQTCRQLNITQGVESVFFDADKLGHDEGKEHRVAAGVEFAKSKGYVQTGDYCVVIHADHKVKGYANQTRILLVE
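qHTS format; LmPK 0.1 nM; substrates PEP 0.5 mM and ADP 0.1 mM. One-hour room-temperature incubation, then coupled luciferase luminescence; 0.5 nM enzyme wells mark activation.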
Shiga toxin inh: inhibitors of Shiga toxin in Vero cells; Vero cells, Shiga toxin protein synthesis inhibition reporter; inhibition, % at 38.7 µM; 9.2% of 290,000 active; in the data active = inhibition mostly above about 28%, no sharp cut-off; inactive = mostly below about 43%
Sm TGR block: blocks Schistosoma mansoni thioredoxin glutathione reductase. Q962Y6. purified TGR, DTNB reduction, TNB absorbance 405 nm. Potency, µM (series often up to 114 µM), actives largely listed as inhibitors. 3% of 360,000 active. AID 485364; also: nearly all actives have a fitted effect of over 60% in size
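TGR 20 nM + NADPH 100 uM (dispensed conc.), cpd preinc 15 min RT; start with NADPH (500 uM addition) then DTNB (15 mM addition). Kinetic TNB absorbance, 405 nm filter. Four-parameter Hill fit across titration.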
Giardia FBPA inh: blocks Giardia fructose-bisphosphate aldolase activity; A8B2U2; purified Giardia FBPA; Potency, µM (doses to about 59.6 µM), hits mostly inhibitors; 0.71% of 290,000 active; also: nearly all actives have a fitted effect of over 55% in size
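40 nM FBPA preincubated 10 min at RT with compound (up to 57.5 uM final), then substrate plus GAPDH/TPI/NAD/arsenate coupling and diaphorase/resazurin added. Fluorescence read after 20 min at RT, 525/598 nm.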
CHX counter: counter-screen for Shiga toxin inhibitors: cycloheximide protein synthesis inhibition. cell reporter, cycloheximide protein synthesis inhibition counterscreen. max response, %. 12% of 300,000 active. AID 2314; in the data active = max response mostly above about 13%, no sharp cut-off; inactive = mostly below about 14%; also: read at 38.3 µM for the half of the compounds with a filed dose
Each line names hits and unclear results; the compound was inactive in the other large screens. The sample as a whole holds a higher share of hits than the screen did. Unless noted, calls follow the shape of the dose curve; as a rule, active = well fitted curve in the direction sought with a large enough effect; inconclusive = small, poorly fitted or top-dose-only effect, or another doubt; inactive = no such curve, though single readings can be large; an effect the other way counts as inactive or inconclusive.

CC(C)(C)C1CCC(=O)N(CCSc2ccccc2)CC1 (stereo not drawn)	Shiga toxin inh 61.8, CHX counter 32.2
CCCC(=O)Nc1cccc(C(=O)Nc2nccs2)c1	none
O=C(CC1Sc2ccccc2NC1=O)OCC(=O)N1CCc2ccccc21 (stereo not drawn)	Shiga toxin inh 91.6, CHX counter 31.8
CCOc1ccc(NC(=O)CCc2c(C)nc3c(c(C)nn3-c3ccccc3)c2C)cc1	none (no result: LmPK inh, Shiga toxin inh, Giardia FBPA inh, CHX counter)
COc1cccc(CNC(=O)C(=O)NCC(c2ccco2)S(=O)(=O)c2cccs2)c1 (stereo not drawn)	Sm TGR block 3.98µM (no result: LmPK inh, Shiga toxin inh, Giardia FBPA inh, CHX counter)
O=C(CSc1ccccn1)N/N=C/c1c[nH]c2ccccc12	CHX counter 14
CC(Oc1ccc(F)cc1)C(=O)Nc1nc(-c2ccc(F)cc2)ns1 (stereo not drawn)	none (no result: LmPK inh, Shiga toxin inh, Giardia FBPA inh, CHX counter)
C=CCNC(=O)COc1ccc(S(=O)(=O)N2CCCC2)cc1	none (no result: Sm TGR block)
CN(C)CCCOc1ccc(Cl)cc1Br	Giardia FBPA inh inconclusive
CC(C)CCNC(=O)C1(O)c2ccccc2NC(=O)N1c1ccc(Cl)cc1 (stereo not drawn)	CHX counter 10
O=C(COc1ccc(Br)cc1Cl)NC1CCCCC1	Shiga toxin inh active, CHX counter 36
Cc1cc(NCCN2CCOCC2)n2ncc(-c3ccccc3)c2n1	Shiga toxin inh 41, CHX counter 28
COc1cccc(CN2CCC(n3nccc3NC(=O)CCCc3ccccc3)CC2)c1O	Sm TGR block 8.9µM (no result: Giardia FBPA inh)
Cc1cc(NS(=O)(=O)c2ccc(NC(=S)NC(=O)c3ccc(Br)cc3)cc2)no1	Sm TGR block 50µM
O=C(COC(=O)c1ccc(S(=O)(=O)N2CCCCC2)cc1)NCc1ccco1	Sm TGR block inconclusive
Brc1ccc(C2Nc3cccc4cccc(c34)N2)cc1	none (no result: LmPK inh, Shiga toxin inh, Sm TGR block, Giardia FBPA inh, CHX counter)
CC(=O)c1ccc(OC(=O)N(c2ccccc2)c2ccccc2)cc1	none
Cc1ccc(-c2cnc(N)n2C)cc1C	CHX counter 30
COc1cccc(NC(=O)c2cnc(SC)nc2C)c1	none
COC(=O)N1CC=CC1(C)C(=O)NCc1ccc(C)o1 (stereo not drawn)	none (no result: TbPYK inhibitor, LmPK inh, Shiga toxin inh, Sm TGR block, CHX counter)
Cc1ccc(/C(N)=N/OC(=O)COc2ccccc2Cl)cc1	CHX counter 39.2
CCc1ccccc1NC(=O)COc1ccc(N2CC(C(N)=O)CC2=O)cc1 (stereo not drawn)	none
COc1ccc(C(=O)COC(=O)/C=C/c2ccco2)cc1F	Sm TGR block 22µM (no result: LmPK inh, Shiga toxin inh, Giardia FBPA inh, CHX counter)
Cc1ccccc1Nc1ncnc2c1cnn2-c1ccccc1	Shiga toxin inh 70, CHX counter 48
CCOC(=O)c1cc(-c2csc(COc3ccc(Cl)cc3)n2)on1	none
Cc1ccc(S(=O)(=O)Nc2ccc(O)c(Sc3ncn[nH]3)c2)cc1	none (no result: Sm TGR block)
O=C(O)c1csc(Cc2ccccc2)n1	none
O=C(O)c1ccccc1OP(=O)(O)O	none (no result: LmPK inh, Shiga toxin inh, Sm TGR block, CHX counter)
COc1cccc(C(c2nnnn2Cc2ccco2)N2CCN(c3cccc(C)c3C)CC2)c1OC (stereo not drawn)	TbPYK inhibitor inconclusive, Shiga toxin inh 58
COC(=O)C1(C)NC(=O)c2ccccc2N1 (stereo not drawn)	CHX counter 15
O=C(CN1CCCC1=O)NC1CCCc2c1cnn2-c1cc(F)cc(F)c1 (stereo not drawn)	CHX counter 22
C#CCOCCOCCOCCNc1nc(N2CCN(C(=O)[C@H](CCCCN)n3cc([C@@H](N)CO)nn3)CC2)nc(N2CCN(C(=O)[C@H](Cc3ccc(O)cc3)n3cc([C@@H](N)CC(C)C)nn3)CC2)n1	none
Nc1ccc2oc(-c3cccs3)nc2c1	Shiga toxin inh 86, CHX counter 46
COc1ccccc1/C=N/NC(=O)c1ccc(Br)cc1	CHX counter 26
Fc1cccc(Nc2cc(-n3cccn3)ncn2)c1	Shiga toxin inh 51, CHX counter 49
CCN(CC)C(=O)CSc1nc(-c2ccc(C)cc2)nc2c1COC(C)(C)C2	CHX counter 20 (no result: TbPYK inhibitor)
O=C(COc1cccc(NC(=O)c2ccco2)c1)c1ccccc1	Shiga toxin inh 62, CHX counter 37
Cc1ccccc1NC(=O)COc1ccc2c(c1)OC(C)(C)CC2=O	Shiga toxin inh 34, CHX counter 38
Cc1cccc(-c2nnc3sc(-c4ccccc4C)nn23)c1	Shiga toxin inh 46
Cn1ncc(Br)c1C(=O)OCC(=O)Nc1nc(-c2ccccc2)cs1	Shiga toxin inh 31, CHX counter 19
O=S(=O)(NCCc1nnc2ccc(SCc3ccccc3Cl)nn12)c1ccccc1	none (no result: LmPK inh, Shiga toxin inh, Giardia FBPA inh, CHX counter)
CCOCC(=O)Nc1ccc(OCc2ccccc2)cc1	Shiga toxin inh 45.8, CHX counter 34.7 (no result: Sm TGR block)
COc1ccc2[nH]c(=O)c(C(c3nnnn3CC3CCCO3)N3CCCCC3)cc2c1 (stereo not drawn)	none
CCOC(=O)NC(=O)CSc1nc(C)cc(C)c1C#N	Sm TGR block inconclusive
CCCCN1C(=O)/C(=C/C=C/c2ccco2)C(=O)NC1=S	Sm TGR block 4.5µM
CC(C)(C)c1cc(NCc2ccccn2)n2ncc(-c3ccccc3)c2n1	Shiga toxin inh 97, CHX counter 51
O=C(Cc1ccc(Cl)cc1)N/N=C/c1cccc(O)c1	none
NC(=O)NOCc1c(F)cccc1Cl	none
COc1ccc(N/C=C\C(=O)c2ccc3ccccc3c2)cc1	CHX counter 29.1
COc1ccc(/C=N/NC(=O)c2sccc2C)c2ccccc12	none (no result: LmPK inh, Shiga toxin inh, Sm TGR block, Giardia FBPA inh, CHX counter)
CCOC(=O)C1CCCN(C(=O)C(=O)c2cn(CC(=O)N3CCOCC3)c3ccccc23)C1 (stereo not drawn)	none (no result: Giardia FBPA inh)
CC(SC1=NCCS1)C(=O)Nc1nnc(-c2ccc(Cl)cc2)s1 (stereo not drawn)	Shiga toxin inh 29, CHX counter 12
CN(C)c1ncnc2c1ncn2[C@H]1CN(Cc2ccco2)C[C@@H](CO)O1	none (no result: LmPK inh, Shiga toxin inh, Sm TGR block, Giardia FBPA inh, CHX counter)
O=c1c(-c2ccco2)[n+]([O-])c2ccccc2n1OCc1ccccn1	Sm TGR block 18µM
O=C(O)c1ccccc1Oc1ccc(Oc2ccccc2)cc1	CHX counter 7.5
C=Cc1ccc(Cn2c(C(=O)O)c(CNCc3ccccc3)c3ccc(OC)cc32)cc1	none (no result: LmPK inh, Shiga toxin inh, Giardia FBPA inh, CHX counter)
Cc1ccc(C)c(-c2csc(-c3c(N)c(C(=O)c4ccc5c(c4)OCO5)n4ccccc34)n2)c1	none (no result: LmPK inh, Giardia FBPA inh)
CN(Cc1ccccc1)C(=O)c1ncn2c1C(=O)N(C)CC2	none (no result: LmPK inh, Shiga toxin inh, Sm TGR block, Giardia FBPA inh, CHX counter)
O=C(O)CC[C@H](NC(=O)c1ccccc1C(=O)O)C(=O)O	none (no result: TbPYK inhibitor, LmPK inh, Shiga toxin inh, Sm TGR block, CHX counter)
